The results in this text go back to paper PMC7862700, “An all-to-all approach to the identification of sequence-specific readers for epigenetic DNA modifications on cytosine”.

Holding throughout (assay): DAPPL (digital affinity profiling via proximity ligation, sequencing); 10 mM Tris-HCl pH 7.5, 50 mM NaCl, 1 mM DTT, 4% glycerol, room temperature, 30 min; GST-TFs on glutathione beads, 16-mer random dsDNA library, 0.1% formaldehyde crosslink after washing; high values mean tight binding
What all share (settings): protein: recombinant; tags: N-terminal GST; dsDNA, one strand shown

One test has as its target T1, FLI1 (Homo sapiens, UniProt Q01543 1-452).
T1 sequence: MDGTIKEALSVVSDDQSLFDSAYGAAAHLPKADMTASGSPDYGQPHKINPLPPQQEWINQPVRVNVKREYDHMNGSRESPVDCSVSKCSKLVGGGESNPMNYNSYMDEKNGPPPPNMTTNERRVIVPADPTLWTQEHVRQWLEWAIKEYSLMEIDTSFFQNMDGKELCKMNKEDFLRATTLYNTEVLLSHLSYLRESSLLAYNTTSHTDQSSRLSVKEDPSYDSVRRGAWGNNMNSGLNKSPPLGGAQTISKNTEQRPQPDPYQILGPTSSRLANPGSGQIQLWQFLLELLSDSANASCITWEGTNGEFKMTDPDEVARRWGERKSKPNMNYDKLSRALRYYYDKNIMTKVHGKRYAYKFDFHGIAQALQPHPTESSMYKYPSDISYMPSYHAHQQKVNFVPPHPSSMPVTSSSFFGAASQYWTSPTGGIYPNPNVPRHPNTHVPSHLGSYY
Put shortly: (§1)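 Each value of binding signal is a hexamer's read frequency for a factor divided by the same hexamer's frequency in the tag-only sample. Barcoded, bead-captured GST fusions of human transcription factors made in yeast were pooled with that sample and incubated with 200 nmole of a random double-stranded 16-mer DNA library in Tris/NaCl/DTT/glycerol buffer at room temperature for 30 min. Washing, 0.1% formaldehyde crosslinking, proximity ligation, PCR and Illumina NextSeq500 sequencing followed.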

The next test has as its target T2, ELK1 (Homo sapiens, UniProt P19419 1-428).
T2 sequence: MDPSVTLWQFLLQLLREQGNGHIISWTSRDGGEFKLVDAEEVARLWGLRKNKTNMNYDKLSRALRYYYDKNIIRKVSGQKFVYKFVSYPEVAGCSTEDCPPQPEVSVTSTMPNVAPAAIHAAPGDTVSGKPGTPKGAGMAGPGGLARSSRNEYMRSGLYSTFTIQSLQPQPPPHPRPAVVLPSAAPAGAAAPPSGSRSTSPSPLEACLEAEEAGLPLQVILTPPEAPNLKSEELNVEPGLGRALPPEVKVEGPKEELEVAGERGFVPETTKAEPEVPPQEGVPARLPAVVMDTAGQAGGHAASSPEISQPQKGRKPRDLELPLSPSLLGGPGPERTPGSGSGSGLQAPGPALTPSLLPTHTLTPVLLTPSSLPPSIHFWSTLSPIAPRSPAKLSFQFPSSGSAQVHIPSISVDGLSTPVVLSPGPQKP
Put shortly:
as §1

The next test addresses T3, GABPA (Homo sapiens, UniProt Q06546 1-454).
T3 sequence: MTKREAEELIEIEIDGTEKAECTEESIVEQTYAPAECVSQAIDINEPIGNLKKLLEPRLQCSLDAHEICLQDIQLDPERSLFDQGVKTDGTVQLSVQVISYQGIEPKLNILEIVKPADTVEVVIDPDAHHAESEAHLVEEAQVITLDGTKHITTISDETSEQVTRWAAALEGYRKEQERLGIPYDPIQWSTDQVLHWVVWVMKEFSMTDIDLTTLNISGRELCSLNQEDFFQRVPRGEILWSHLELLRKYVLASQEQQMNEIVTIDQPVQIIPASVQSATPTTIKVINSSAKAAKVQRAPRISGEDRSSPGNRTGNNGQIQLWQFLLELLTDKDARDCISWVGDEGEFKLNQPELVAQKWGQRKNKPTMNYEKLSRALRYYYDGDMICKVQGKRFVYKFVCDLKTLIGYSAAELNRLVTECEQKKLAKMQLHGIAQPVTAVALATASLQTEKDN
The procedure, abridged: as §1

A further test deals with T4, ERG (Homo sapiens, UniProt P11308 1-479).
T4 sequence: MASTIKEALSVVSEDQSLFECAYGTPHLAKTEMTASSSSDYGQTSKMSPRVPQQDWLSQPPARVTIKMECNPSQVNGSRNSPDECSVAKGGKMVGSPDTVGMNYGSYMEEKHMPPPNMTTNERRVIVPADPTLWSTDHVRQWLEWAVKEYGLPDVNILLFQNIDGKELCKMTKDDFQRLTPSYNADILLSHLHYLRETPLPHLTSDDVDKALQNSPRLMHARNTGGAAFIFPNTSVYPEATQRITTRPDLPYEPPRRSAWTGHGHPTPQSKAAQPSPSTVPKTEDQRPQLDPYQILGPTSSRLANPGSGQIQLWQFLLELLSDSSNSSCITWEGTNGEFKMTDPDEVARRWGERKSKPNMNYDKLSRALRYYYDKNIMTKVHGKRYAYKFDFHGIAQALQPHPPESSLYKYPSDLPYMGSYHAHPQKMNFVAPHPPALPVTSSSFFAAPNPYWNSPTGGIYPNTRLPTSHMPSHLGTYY
The procedure, abridged:
as §1

In the next test the target is ELF1 (Homo sapiens, UniProt P32519 1-619). Put shortly:
as §1

Another test deals with T5, EHF (Homo sapiens, UniProt Q9NZC4 1-300).
T5 sequence: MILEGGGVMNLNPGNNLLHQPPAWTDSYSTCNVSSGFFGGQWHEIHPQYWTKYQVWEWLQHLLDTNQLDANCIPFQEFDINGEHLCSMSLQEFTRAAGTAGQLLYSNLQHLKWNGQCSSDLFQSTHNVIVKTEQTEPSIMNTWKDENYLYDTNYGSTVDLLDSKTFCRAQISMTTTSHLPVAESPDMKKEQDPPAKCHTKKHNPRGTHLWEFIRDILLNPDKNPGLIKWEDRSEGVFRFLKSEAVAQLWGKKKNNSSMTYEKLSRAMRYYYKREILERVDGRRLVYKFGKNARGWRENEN
Put shortly: as §1

The target of a further test is SPI1 (Homo sapiens, UniProt P17947 1-270). Put shortly:
as §1

The target in the next test is SPIB (Homo sapiens, UniProt Q01892 1-262). Put shortly: as §1
Sequence of SPIB (Q01892 whole entry): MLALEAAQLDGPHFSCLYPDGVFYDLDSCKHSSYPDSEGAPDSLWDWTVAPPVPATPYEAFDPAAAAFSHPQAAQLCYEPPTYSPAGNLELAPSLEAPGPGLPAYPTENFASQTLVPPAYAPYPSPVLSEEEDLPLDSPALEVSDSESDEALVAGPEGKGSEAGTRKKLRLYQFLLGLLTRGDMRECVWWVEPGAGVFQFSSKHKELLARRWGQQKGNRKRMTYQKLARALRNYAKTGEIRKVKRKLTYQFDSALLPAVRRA
The target of another test is T6, ELK3 (Homo sapiens, UniProt P41970 1-407).
T6 sequence: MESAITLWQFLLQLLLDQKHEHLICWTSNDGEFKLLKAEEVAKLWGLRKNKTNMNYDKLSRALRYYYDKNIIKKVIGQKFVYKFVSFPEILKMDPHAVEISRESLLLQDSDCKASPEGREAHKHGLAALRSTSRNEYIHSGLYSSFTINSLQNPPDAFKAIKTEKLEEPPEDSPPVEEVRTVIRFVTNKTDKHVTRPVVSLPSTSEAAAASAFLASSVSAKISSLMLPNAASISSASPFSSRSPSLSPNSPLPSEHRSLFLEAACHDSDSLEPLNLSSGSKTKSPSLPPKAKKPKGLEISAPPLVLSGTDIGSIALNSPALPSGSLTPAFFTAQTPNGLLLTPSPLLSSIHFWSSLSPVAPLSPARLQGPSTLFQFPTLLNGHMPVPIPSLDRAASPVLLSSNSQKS
Put shortly:
as §1

The target in the next test is T7, FEV (Homo sapiens, UniProt Q99581 1-238).
T7 sequence: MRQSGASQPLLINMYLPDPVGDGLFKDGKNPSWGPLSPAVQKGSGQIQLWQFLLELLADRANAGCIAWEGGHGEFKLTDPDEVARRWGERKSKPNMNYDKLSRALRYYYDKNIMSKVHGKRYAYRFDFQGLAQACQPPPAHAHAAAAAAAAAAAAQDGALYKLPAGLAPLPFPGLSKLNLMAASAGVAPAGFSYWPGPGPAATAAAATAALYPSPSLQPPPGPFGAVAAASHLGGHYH
The procedure, abridged:
as §1

Another test addresses ETV5 (Homo sapiens, UniProt P41161 1-510). Put shortly:
as §1

The target of the next test is T8, SPIC (Homo sapiens, UniProt Q8N5J4 1-248).
T8 sequence: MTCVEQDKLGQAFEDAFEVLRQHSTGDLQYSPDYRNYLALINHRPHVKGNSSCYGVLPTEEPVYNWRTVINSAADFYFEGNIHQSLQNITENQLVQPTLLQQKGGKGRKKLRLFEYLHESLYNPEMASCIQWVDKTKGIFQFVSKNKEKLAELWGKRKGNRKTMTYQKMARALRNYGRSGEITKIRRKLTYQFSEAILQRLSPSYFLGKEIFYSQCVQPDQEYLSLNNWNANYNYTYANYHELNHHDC
The procedure, abridged: as §1

The target of another test is ELF4 (Homo sapiens, UniProt Q99607 1-663). The procedure, abridged:
as §1

The next test concerns the target T9, ELK4 (Homo sapiens, UniProt P28324-2 1-405).
T9 sequence: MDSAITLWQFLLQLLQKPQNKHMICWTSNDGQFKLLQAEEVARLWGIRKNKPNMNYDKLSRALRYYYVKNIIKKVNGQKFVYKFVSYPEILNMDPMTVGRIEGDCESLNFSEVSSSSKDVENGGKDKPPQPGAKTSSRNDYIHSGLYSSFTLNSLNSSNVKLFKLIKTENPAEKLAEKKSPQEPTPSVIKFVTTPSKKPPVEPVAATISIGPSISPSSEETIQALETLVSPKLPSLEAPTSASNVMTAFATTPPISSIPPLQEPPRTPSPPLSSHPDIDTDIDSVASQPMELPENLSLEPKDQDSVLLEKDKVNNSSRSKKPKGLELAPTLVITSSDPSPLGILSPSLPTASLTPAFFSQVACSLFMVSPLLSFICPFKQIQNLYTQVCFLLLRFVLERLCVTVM
The procedure, abridged:
as §1

The target in a further test is T10, ETV2 (Homo sapiens, UniProt O00321 1-342).
T10 sequence: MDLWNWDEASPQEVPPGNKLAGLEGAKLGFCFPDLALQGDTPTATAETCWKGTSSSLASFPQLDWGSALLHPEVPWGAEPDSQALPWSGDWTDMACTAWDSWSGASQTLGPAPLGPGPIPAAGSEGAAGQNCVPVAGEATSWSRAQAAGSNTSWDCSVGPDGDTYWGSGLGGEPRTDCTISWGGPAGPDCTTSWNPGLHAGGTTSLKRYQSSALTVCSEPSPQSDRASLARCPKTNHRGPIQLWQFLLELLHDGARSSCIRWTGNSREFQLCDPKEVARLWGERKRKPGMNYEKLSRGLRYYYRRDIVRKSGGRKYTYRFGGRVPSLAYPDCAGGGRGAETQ
Put shortly: as §1

The next test concerns the target T11, ELF3 (Homo sapiens, UniProt P78545 1-371).
T11 sequence: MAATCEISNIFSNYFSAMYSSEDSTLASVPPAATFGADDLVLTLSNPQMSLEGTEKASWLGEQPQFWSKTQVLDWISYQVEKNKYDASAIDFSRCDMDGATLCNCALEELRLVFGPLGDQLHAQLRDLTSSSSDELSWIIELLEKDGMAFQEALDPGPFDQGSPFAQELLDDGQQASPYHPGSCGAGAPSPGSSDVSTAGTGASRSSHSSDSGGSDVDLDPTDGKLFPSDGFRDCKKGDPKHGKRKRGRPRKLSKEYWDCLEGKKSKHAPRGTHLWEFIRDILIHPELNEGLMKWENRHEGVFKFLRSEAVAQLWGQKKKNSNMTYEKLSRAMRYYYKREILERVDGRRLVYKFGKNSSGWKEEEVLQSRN
Put shortly:
as §1

The target of another test is ETV1 (Homo sapiens, UniProt P50549 1-477). The procedure, abridged: as §1
Sequence of ETV1 (P50549 whole entry): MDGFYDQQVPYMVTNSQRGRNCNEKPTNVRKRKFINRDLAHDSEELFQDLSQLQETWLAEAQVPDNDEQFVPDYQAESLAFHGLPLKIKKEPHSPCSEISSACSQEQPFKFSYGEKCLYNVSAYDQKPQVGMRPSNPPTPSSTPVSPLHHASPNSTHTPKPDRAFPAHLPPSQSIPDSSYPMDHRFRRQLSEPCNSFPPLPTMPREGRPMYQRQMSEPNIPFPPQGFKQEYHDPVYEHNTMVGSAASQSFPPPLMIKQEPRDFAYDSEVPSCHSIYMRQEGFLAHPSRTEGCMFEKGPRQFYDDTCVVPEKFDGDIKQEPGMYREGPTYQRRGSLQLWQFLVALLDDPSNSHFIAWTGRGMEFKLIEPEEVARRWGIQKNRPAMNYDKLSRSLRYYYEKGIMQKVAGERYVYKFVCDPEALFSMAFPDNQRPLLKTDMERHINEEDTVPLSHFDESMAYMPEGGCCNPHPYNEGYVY

Sequence of ELF1 (P32519 whole entry): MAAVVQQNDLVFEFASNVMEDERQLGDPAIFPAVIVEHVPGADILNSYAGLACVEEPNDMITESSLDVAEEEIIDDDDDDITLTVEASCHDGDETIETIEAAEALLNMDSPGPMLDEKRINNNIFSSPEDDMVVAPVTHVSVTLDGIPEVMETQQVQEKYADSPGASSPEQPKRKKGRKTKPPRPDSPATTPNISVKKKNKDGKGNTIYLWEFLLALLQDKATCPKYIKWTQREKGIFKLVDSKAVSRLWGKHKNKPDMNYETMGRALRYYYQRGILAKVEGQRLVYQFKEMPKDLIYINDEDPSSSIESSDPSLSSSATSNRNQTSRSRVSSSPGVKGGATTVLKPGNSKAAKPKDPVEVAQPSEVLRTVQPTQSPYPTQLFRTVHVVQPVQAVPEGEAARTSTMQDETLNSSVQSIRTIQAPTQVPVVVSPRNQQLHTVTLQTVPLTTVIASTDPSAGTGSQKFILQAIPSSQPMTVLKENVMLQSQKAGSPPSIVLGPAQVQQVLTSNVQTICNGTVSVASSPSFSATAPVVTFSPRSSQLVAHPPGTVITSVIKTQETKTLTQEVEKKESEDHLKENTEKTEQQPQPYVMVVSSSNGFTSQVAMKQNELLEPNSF
Sequence of ETV5 (P41161 whole entry): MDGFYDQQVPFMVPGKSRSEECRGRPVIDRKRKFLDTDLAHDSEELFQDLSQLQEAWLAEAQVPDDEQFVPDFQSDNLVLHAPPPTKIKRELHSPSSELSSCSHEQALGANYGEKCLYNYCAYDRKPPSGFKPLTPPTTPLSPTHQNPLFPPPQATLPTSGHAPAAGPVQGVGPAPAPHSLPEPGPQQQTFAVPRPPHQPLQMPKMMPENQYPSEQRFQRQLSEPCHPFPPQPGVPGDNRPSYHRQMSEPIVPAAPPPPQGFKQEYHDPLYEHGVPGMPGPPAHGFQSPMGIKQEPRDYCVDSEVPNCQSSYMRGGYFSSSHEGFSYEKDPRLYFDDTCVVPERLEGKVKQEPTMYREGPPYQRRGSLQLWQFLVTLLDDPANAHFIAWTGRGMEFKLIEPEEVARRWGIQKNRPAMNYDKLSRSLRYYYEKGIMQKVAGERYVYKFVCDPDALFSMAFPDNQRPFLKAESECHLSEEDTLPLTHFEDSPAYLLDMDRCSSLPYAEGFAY
Sequence of ELF4 (Q99607 whole entry): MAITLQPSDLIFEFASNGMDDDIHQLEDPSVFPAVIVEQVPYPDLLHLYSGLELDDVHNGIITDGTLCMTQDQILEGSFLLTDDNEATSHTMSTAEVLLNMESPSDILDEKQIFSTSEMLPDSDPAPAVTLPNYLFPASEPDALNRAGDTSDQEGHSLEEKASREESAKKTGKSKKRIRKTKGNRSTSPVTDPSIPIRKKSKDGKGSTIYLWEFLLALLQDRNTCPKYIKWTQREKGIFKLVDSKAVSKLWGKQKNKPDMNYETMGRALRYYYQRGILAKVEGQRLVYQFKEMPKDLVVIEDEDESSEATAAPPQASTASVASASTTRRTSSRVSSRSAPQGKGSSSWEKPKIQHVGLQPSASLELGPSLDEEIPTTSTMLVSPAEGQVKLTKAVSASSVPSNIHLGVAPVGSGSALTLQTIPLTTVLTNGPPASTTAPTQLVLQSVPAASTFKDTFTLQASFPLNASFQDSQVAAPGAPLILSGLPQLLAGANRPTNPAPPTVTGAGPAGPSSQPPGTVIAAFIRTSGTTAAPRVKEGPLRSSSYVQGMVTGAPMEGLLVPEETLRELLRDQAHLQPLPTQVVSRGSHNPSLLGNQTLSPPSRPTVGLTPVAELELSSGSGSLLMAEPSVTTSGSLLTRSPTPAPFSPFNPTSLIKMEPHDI

On to GCGTCC, for which the binding signal is 1.26 fold enrichment (6-mer frequency, TF over GST control) with FLI1; 1.27 fold enrichment (6-mer frequency, TF over GST control) with ELK1; 1.27 fold enrichment (6-mer frequency, TF over GST control) with GABPA; 1.28 fold enrichment (6-mer frequency, TF over GST control) in the test with ERG; 1.26 fold enrichment (6-mer frequency, TF over GST control) with ELF1; 1.22 fold enrichment (6-mer frequency, TF over GST control) with EHF. Besides, the binding signal with SPI1 is 1.23 fold enrichment (6-mer frequency, TF over GST control); in the test with SPIB it was 1.3 fold enrichment (6-mer frequency, TF over GST control); with ELK3 it was 1.29 fold enrichment (6-mer frequency, TF over GST control); with FEV, 1.36 fold enrichment (6-mer frequency, TF over GST control); with ETV5, 1.16 fold enrichment (6-mer frequency, TF over GST control); with SPIC, 1.23 fold enrichment (6-mer frequency, TF over GST control). The binding signal with ELF4 was 1.2 fold enrichment (6-mer frequency, TF over GST control); in the test with ELK4 it was 1.25 fold enrichment (6-mer frequency, TF over GST control); with ETV2 it was 1.08 fold enrichment (6-mer frequency, TF over GST control); with ELF3, 1.37 fold enrichment (6-mer frequency, TF over GST control); with ETV1, 1.26 fold enrichment (6-mer frequency, TF over GST control).

In the case of CGTCCG, the binding signal with FLI1 was 1.31 fold enrichment (6-mer frequency, TF over GST control); in the test with ELK1, 1.27 fold enrichment (6-mer frequency, TF over GST control); with GABPA, 1.24 fold enrichment (6-mer frequency, TF over GST control); with ERG, 1.27 fold enrichment (6-mer frequency, TF over GST control); in the test with ELF1, 1.28 fold enrichment (6-mer frequency, TF over GST control); with EHF, 1.36 fold enrichment (6-mer frequency, TF over GST control). In addition, the binding signal was 1.08 fold enrichment (6-mer frequency, TF over GST control) with SPI1; 1.41 fold enrichment (6-mer frequency, TF over GST control) with SPIB; 1.36 fold enrichment (6-mer frequency, TF over GST control) in the test with ELK3; 1.48 fold enrichment (6-mer frequency, TF over GST control) in the test with FEV; 1.23 fold enrichment (6-mer frequency, TF over GST control) in the test with ETV5; 1.37 fold enrichment (6-mer frequency, TF over GST control) in the test with SPIC. Moreover, the binding signal in the test with ELF4 is 1.26 fold enrichment (6-mer frequency, TF over GST control); with ELK4, 1.17 fold enrichment (6-mer frequency, TF over GST control); with ETV2, 1.16 fold enrichment (6-mer frequency, TF over GST control); in the test with ELF3 it was 1.26 fold enrichment (6-mer frequency, TF over GST control); in the test with ETV1, 1.38 fold enrichment (6-mer frequency, TF over GST control).
